Screens from PubChem.
The entries come from a sample that favours hits as a whole.
KDM5B inhibitor – Primary screen for KDM5B Histone Demethylases FDH-coupled qHTS | Lysine-specific demethylase 5B (Homo sapiens), Q9UGL1 | Potency, µM (highest dose often 57.7 µM), most hits filed as inhibitors | KDM5B demethylase, FDH-coupled NADH fluorescence (FDH is formaldehyde dehydrogenase) | 220,000 compounds, 2.6% hits; active = well fitted inhibition curve with a large enough effect; note: 0% is about no effect; nearly all actives have a fitted effect of over 70% in size
Target sequence (Q9UGL1 whole entry, looked up): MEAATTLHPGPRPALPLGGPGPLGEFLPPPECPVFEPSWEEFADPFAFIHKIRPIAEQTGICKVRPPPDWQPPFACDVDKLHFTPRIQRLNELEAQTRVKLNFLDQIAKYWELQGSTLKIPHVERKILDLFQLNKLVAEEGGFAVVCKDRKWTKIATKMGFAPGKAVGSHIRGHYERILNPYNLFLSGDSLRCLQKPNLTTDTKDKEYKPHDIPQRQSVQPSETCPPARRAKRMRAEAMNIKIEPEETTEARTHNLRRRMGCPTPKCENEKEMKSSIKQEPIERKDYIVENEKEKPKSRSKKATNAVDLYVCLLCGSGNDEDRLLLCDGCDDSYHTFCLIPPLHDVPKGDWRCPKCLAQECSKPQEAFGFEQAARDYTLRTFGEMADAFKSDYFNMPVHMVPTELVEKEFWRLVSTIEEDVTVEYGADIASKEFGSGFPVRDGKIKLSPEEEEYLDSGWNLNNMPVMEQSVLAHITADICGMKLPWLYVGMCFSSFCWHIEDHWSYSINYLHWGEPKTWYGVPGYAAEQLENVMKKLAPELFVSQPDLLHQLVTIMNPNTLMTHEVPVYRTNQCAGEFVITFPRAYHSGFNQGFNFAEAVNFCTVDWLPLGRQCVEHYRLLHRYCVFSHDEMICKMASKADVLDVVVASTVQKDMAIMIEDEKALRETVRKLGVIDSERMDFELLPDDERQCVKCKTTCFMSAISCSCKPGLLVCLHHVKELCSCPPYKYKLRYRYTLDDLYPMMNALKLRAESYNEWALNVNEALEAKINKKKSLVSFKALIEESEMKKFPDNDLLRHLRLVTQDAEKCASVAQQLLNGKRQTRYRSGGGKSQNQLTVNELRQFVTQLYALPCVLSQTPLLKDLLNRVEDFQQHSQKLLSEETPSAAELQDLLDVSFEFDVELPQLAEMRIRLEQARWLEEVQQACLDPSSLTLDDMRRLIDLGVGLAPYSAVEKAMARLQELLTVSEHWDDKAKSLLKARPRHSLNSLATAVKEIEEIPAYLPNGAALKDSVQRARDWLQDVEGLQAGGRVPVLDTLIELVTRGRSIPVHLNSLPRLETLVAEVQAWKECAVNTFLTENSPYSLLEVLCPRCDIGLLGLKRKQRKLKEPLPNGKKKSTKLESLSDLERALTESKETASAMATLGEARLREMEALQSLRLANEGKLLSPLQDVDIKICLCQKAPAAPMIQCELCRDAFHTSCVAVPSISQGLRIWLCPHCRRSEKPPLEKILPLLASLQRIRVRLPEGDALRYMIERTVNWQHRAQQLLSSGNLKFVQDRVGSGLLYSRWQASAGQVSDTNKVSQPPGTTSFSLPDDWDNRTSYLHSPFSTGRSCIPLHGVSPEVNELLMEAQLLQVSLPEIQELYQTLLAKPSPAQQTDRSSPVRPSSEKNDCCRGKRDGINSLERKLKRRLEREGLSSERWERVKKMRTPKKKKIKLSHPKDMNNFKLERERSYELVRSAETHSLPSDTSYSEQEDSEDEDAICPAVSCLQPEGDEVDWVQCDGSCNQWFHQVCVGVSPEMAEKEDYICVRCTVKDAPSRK
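KDM5BΔAP (200 nM final) in 50 mM HEPES pH 7.5, 0.01% Tween-20 was preincubated 10 min at RT with compound over a concentration range. Substrate mix (H3K4me3 12.5 µM, α-KG 25 µM, Fe²⁺, ascorbate, NAD⁺, FDH) was added, and NADH fluorescence change over 30 min gave dose-response curves.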
* = called active by the depositor; i = inactive. Potency is the fitted concentration of half-maximal effect.

SMILES | KDM5B inhibitor
c1coc(-c2cc(CSc3ccc4c(c3)OCCCO4)no2)c1 | i
CCCCc1cc(=O)oc2cc(OCC(=O)N3CCC(C(=O)NCCCO)CC3)ccc12 | i
Cc1ccc(Nc2nc(N3CCN(CCO)CC3)nc3c2cnn3-c2ccccc2)cc1 | i
CCn1cc(S(=O)(=O)NCC2COc3ccccc3C2)c(C)n1 (configuration not stated) | i
CC(=O)N1CCC(Cc2nc(-c3ccccc3)n[nH]2)CC1 | 20µM*
Nc1ccc2ncnc(N3CCCC3)c2c1 | 28µM*
COc1cccc(CN2Cc3nc(-c4cnn(C)c4)ccc3OCC2=O)c1 | i
COc1ccc(NC(=O)O[C@@H]2CO[C@H]3[C@@H]2OC[C@@H]3NS(=O)(=O)c2ccc(NC(C)=O)cc2)cc1 | i
CCN(c1ccc(-c2csc(Cc3ccccc3)n2)cc1)S(C)(=O)=O | i
COc1ccc(C2/C(=C(\O)c3ccc(F)cc3)C(=O)C(=O)N2c2cc(C)on2)cc1OC (configuration not stated) | i
CCc1ccccc1NC(=O)c1nn(Cc2ccccc2)c(=O)c2ccccc12 | i
CN(CC(=O)Nc1cccc(F)c1)C(=O)c1ccncc1 | i
O=C(NCCNC(=O)c1cc2ccccc2[nH]1)C(=O)NC1CCCC1 | i
O=C1CC2(CCN(Cc3cccnc3)CC2)Oc2ccccc2N1 | i
Cc1ncc2n1C(=O)N(C1CCN(Cc3ccncc3)CC1)C2 | 40µM*
CN(Cc1ccccc1)C(=O)c1nccnc1N | i
O=C(Nc1nc2ccccc2s1)C1CC(=O)N(c2n[nH]c3cccc(F)c23)C1 (configuration not stated) | i
O=C(O)c1cccc(CC2CCN(C(=O)CCCN3CCCCC3=O)C2)c1 (configuration not stated) | i
COc1ccc(C)nc1-c1cccc(OC)c1C(=O)N(C(C)C)C(C)C | i
CCCNC(=O)NC(=O)CN(C)CC(=O)Nc1ccccc1CC | i
COc1nc(C(=O)NCCC(=O)N2CCCCC2)cc2ccccc12 | i
CC1=C(C(=O)N2CCOCC2)C(c2c(F)cccc2F)NC(=O)N1Cc1ccccc1 (configuration not stated) | i
Cc1cccc(C(=O)NCc2nnc3cc(-c4nc(C5CC5)no4)ccn23)c1 | i
CC(C)CNc1ncnc2c1CN(C1CCCC1)C(=O)CN2C | i
Cc1noc(C)c1-c1cc2c(cc(C)n2C)c(N2CCN(c3ccccn3)CC2)n1 | 32µM*
SMILES | KDM5B inhibitor
Cc1ccccc1CN1Cc2nc(-c3ccc4c(c3)OCO4)ccc2OCC1=O | 35µM*
O=C(c1cc2n(n1)CC(c1ccc3c(c1)OCO3)OC2)N1CCCC1 (configuration not stated) | 28µM*
COCCN1C(=O)Cc2ccccc2C1C(=O)NCc1cccc(Cl)c1 (configuration not stated) | i
Cc1cnc2c(Cl)c(C(=O)N[C@@H]3COCC[C@@H]3OCC3CC3)nn2c1 | i
COc1ccc(CCN2CCC(CN(C)Cc3ccc(C#CCCO)cc3)CC2)cc1 | i
COc1ccc(S(=O)(=O)N2C[C@@H]3C[C@H](C2)c2c(-c4ccc(OC(F)(F)F)cc4)ccc(=O)n2C3)cc1 | i
COc1ccc(NC(=O)CSc2nnc3c4c5c(sc4ncn23)CCCC5)cc1 | i
CCN1CCN(CC(=O)NCc2ccc3[nH]c(-c4ccc(F)cc4)c(C)c3c2)CC1 | 32µM*
O=[N+]([O-])c1ccc2nc(C(F)(F)F)[nH]c2c1 | i
Cc1ccc2c(c1)C(c1ccc(F)cc1)N(C(=O)Cc1cccc3ccccc13)CC(=O)N2 (configuration not stated) | i
CC(C)CCNC(=O)C12CC3CC(C1)CC(c1ccccc1)(C3)C2 | i
Cc1nc(-c2cccc(Cl)c2)n(CC(=O)NC(C)C)c(=O)c1CCO | i
COCCn1cnc2c1c(=O)n(CC(=O)Nc1ccccc1F)c(=O)n2Cc1ccccc1 | i
O=C(NC1CC1)C1CCN(CCCc2nc3ccccc3o2)CC1 | i
COc1ccc(-c2cc3c(cn2)CN(Cc2cccnc2)CCN3)cc1F | 35µM*
CN=C(NC)NCc1ccc(C(=O)OC)cc1 | i
Cn1nc(C(C)(C)C)cc1-c1nn2c(-c3ccco3)nnc2s1 | i
O=C(Nc1nc(-c2ccc(F)c(F)c2)cs1)C1CCCN(C(=O)c2ccoc2)C1 (configuration not stated) | i
COc1ccc(-c2noc([C@@H]3CCCN3C(=O)Cc3cccc(F)c3)n2)cc1OC | 25µM*
CC(=O)NCC(=O)NC1CC(C)(C)Cc2nc(N(C)Cc3ccccc3)ncc21 (configuration not stated) | 32µM*
Cc1ccc2c(n1)N(C)[C@H](CO)CCN(C(=O)Nc1ccccc1)C2 | i
CCn1c(CO)nnc1C1CC(NC(=O)Cn2cnc3ccccc3c2=O)C1 (configuration not stated) | i
N#Cc1ccc(NC(=O)Cn2c(=O)c3c(ncn3C3CCCC3)n(Cc3ccccc3)c2=O)cc1 | i
COc1ncccc1CN1CCC2(CC1)OC(=O)N(Cc1ccc(O)cc1)C2(C)c1ccccc1 (configuration not stated) | i
CCOC(=O)c1ccc(NC(=O)Cn2c(N(C)Cc3ccccc3)nc(C)cc2=O)cc1 | i
SMILES | KDM5B inhibitor
Cc1csc(Sc2ccc(Cl)cc2)n1 | i
COc1ccc(-c2noc([C@@H]3CCCN3C(=O)Cc3ccccc3Cl)n2)cc1OC | 28µM*
Fc1ccc(CN2CCCC3(CCN(c4cnccn4)C3)C2)cc1F (configuration not stated) | 28µM*
Cc1noc2c(NC3CCC(O)CC3)cc(-c3cccs3)nc12 (configuration not stated) | i
COc1ccc(-c2cc(N3CCCC(NC(=O)c4cccc(N(C)C)c4)C3)n[nH]2)cc1 (configuration not stated) | 28µM*
c1coc(CN2CCN(Cc3ccc(OCc4ccncc4)cc3)CC2)c1 | i
COc1ccc(OC)c(NC(=O)Cn2c(-c3cccc(Cl)c3)nc(C)c(CCO)c2=O)c1 | i
Cc1noc2c(-c3cccnc3NC(C)C)cc(-c3ccccc3)nc12 | 32µM*
O=C(NCc1ccc(F)cc1)c1nc(-c2cccc(F)c2)c2cnccn12 | i
Cc1ccc(NC(=O)CN(C)C(=O)CN2CCCC(C(F)(F)F)C2)cc1 (configuration not stated) | i
CCCNC(=O)C1CC(=O)N(c2n[nH]c3cccc(F)c23)C1 (configuration not stated) | i
COc1ccc(-c2cc(-c3cn[nH]c3)c3cncn3c2)cn1 | 40µM*
Cn1ncc(C(=O)NCc2cccnc2)c1-n1cccc1 | i
O=S(=O)(c1ccc2c(c1)OCCO2)c1nc(-c2ccco2)oc1NCCCN1CCOCC1 | i
COC(=O)c1ccc(NC(=O)COc2ccc3c(C)cc(=O)oc3c2)cc1 | i
N#Cc1ccc(/C=C2/CCOc3ccc(Br)cc3C2=O)cc1 | i
O=C1NC(=NC2CCCC2)C2(CCN(Cc3ccsc3)C2)N1c1cc(F)cc(F)c1 (configuration not stated) | i
COc1ccc(CNC(=O)c2ccccc2OC(F)F)cc1C(=O)O | i
Cc1ccc2nc(C)cc(C(=O)NCc3ccc4c(c3)OCO4)c2c1 | i
COc1cc2c(cc1OC)C(C[C@H]1CN(C(=O)c3ccc4c(c3)OCO4)CC[C@H]1CC(=O)O)=NCC2 | 32µM*
COc1ccc(-c2[nH]nc3ncc(-c4cccnc4OC)nc23)c(C)c1 | 35µM*
Fc1ccc(-c2cnc3n2C[C@H](CNCc2ccc4c(c2)OCO4)OC3)cc1 | i
C#CCNC(=O)C1=NOC2CN(C(=O)c3ccn(C)n3)CC12 (configuration not stated) | i
Cc1nc(C(=O)NC2CCCC2)ccc1C#N | i
O=C(CCc1conc1-c1cccc(F)c1)NCC1CC1 | i
NCc1ccc(-c2ccccn2)cc1 | i
COc1cccc(C(=O)N[C@H]2[C@H](O)[C@H](O)C[C@@H]2c2ccc(N3CCOCC3)nc2)c1 | 35µM*
